“And” between values parts separate entries of the source, which are not always exact repeats. Identical values can stand only once. Records with an inconclusive call do not appear. The source made the active and inactive calls. Calls come from the whole dose curve; as a rule, active = well fitted cell-killing curve with a large enough effect in the repeat runs; inconclusive = weak or mixed curves, or effect the other way; inactive = no such curve, though single readings can be large or run the other way.
% is set by controls: 0 for no effect and ±100 for the full control effect; potency is the fitted concentration of half-maximal effect.

This assay is described as follows: Caspase-3/7 induction in CHO-K1 cells by small molecules, qHTS cell viability counter screen (AID 1346979). Note: nearly all actives have a fitted effect of over 35% in size. The following applies: CellTiter-Fluor fluorescence, 17 h; series mostly up to 92.4 µM; activity change, negative = cytotoxicity: at the top concentration. An excerpt:
National Center for Advancing Translational Sciences [NCATS]
NIH Chemical Genomics Center [NCGC]
U.S. Environmental Protection Agency [EPA]
National Institutes of Environmental Health Sciences [NIEHS]
National Toxicology Program [NTP]
U.S. Food and Drug Administration [FDA]
Apoptosis is a process of programmed cell death and plays a central role in the development of multicellular organisms. It is a highly regulated process and induces cell death by activating caspases, which are the members of cysteine aspartic acid-specific protease (caspase) family. Caspases involved in apoptosis are classified by their mechanism of action as initiator caspases (caspase-2, -8, -9 and -10) and executioner caspases (caspase-3, -6, and -7). Inhibition of apoptosis results in number of cancers, autoimmune diseases, inflammatory diseases and viral infection. To identify small molecule compounds that induce apoptosis, a homogeneous, luminescent Caspase-Glo 3/7 assay was used. Wild type CHO-K1 cells were used to screen Tox21 libraries for identifying caspase-3/7 activity inducers. Also cytotoxicity of the compounds was tested in parallel by measuring the cell viability using CellTiter-Fluor assay system in the same wells.
Tox21 Assay Protocol Summary:
CHO-K1 cells were dispensed at 1,500 per well in 5uL of culture medium into white solid bottom 1536-well plates (Corning Life Sciences, Corning, NY) using a Multidrop Combi (Thermo Scientific, Waltham, MA) dispenser. The assay plates were incubated at 37 C and 5% CO2 for 5hr, and then 23nL of compounds dissolved in DMSO and positive control were transferred using a Pintool station (Wako, San Diego, CA). The assay plates were incubated at 37C and 5% CO2 for 17hr. For cytotoxicity read, after 16hr incubation at 37C, 1uL CellTiter-Fluor reagent (Promega Corporation, Madison, WI) was added to each well of the assay plates using Flying Reagent Dispenser (FRD, Aurora Discovery, San Diego, CA). After 1hr incubation at 37C and 5% CO2, the fluorescence signal was quantified using a ViewLux plate reader (PerkinElmer, Shelton, CT).
On the technique in general: Quantitative high-throughput screening tests each substance at several concentrations.
Consider `C[N+](C)(C)CCCl`, for which the “activity change, negative = cytotoxicity” value was 0.447% (inactive).
`COC(N)=O`: the “activity change, negative = cytotoxicity” value is 2.72% (inactive).
`Clc1cc(C(Cl)(Cl)Cl)cnc1Cl`: the Potency is 61.1 µM (active).
Still for that read-out and setting: as for `CCC(C)(NC(=O)c1cc(Cl)c(C)c(Cl)c1)C(=O)CCl` (stereo not given), the figure is 24.5 µM (active).
On to `N#CCc1ccccc1`, for which the “activity change, negative = cytotoxicity” value was 1.51% (inactive).
Still for that read-out and setting: the same measure for `CN1C(=O)NC(=O)C(C)(C2=CCCCC2)C1=O` (stereo not given): 8.13% [at 42.5 µM] (inactive); for `O=C(NCc1cccnc1)Nc1ccc([N+](=O)[O-])cc1`: 1.31% (inactive).
Consider `[CH3][Sn]([CH3])([Cl])[Cl]`, for which the Potency was 31.1 µM (active) and 54.5 µM (active).
`c1ccc(CN2CCNCC2)cc1`: the “activity change, negative = cytotoxicity” value is -0.362% [at 240 µM] (inactive).
Same read-out and setting: the same measure for `C=CC(=O)OC`: 4.28% (inactive); for `C=CCOC(C)=O`: -0.531% (inactive); for `CCCCCCCCCCOC(=O)c1ccccc1C(=O)OCCCCCCCCCC`: 6.22% (inactive).
The same measure, in the same setting: the same measure for `CC(=O)C(C)(C)C`: 4.34% (inactive); for `O=S(=O)(Cl)c1ccccc1`: 8.78% (inactive); for `CCOC(=O)C(Cl)C(C)=O` (stereo not given): 6.63% (inactive).
As to `O=C(N[C@H](c1ccccc1)[C@@H]1CN2CCC1CC2)c1c(Cl)ccc(C(F)(F)F)c1Cl`, the Potency was 78.1 µM (active).
On the same count and under the same terms, as for `C=CC(=O)OCCCCO`, the figure is 54.5 µM (active).
Consider `Cl/C=C\Cl`, for which the “activity change, negative = cytotoxicity” value is 9.04% (inactive).
With `c1ccoc1`, the “activity change, negative = cytotoxicity” value was 3.27% (inactive).
Still for that read-out and setting: the same measure for `O=C(O)C(F)(F)C(F)(F)C(F)(F)C(F)(F)C(F)(F)C(F)(F)C(F)(F)C(F)(F)C(F)(F)F`: -3.07% (inactive).
For `O=[N+]([O-])c1cc(C(F)(F)F)cc([N+](=O)[O-])c1Cl`, the Potency is 68.9 µM (active).
Turning to `Cn1cc[n+](C)c1` (tested in a mixture with another compound), the “activity change, negative = cytotoxicity” value was 5.84% (inactive).
On the same count and under the same terms, as for `CN1[C@@H]2CC[C@H]1CC(OC(=O)c1cc(Cl)cc(Cl)c1)C2` (stereo not given in full), the figure is -13% [at 42.5 µM] (inactive); as for `CCCCC(CC)COP(=O)(Oc1ccccc1)Oc1ccccc1` (stereo not given), 0.373% (inactive); as for `Sc1ccccc1Cl`, 4.6% [at 42.5 µM] (inactive).
Still for that read-out and setting: as for `C/C=C/C=O`, the figure is -1.62% (inactive); as for `CCCCCCCCCC(=O)O[C@H]1CC[C@H]2[C@@H]3CCC4=CC(=O)CC[C@@H]4[C@H]3CC[C@]12C`, -4.06% [at 42.5 µM] (inactive); as for `Cc1ccc2ccccc2c1`, 0.986% (inactive).
As to `O=S(=O)(O)C(F)(F)C(F)(F)C(F)(F)C(F)(F)F`, the Potency was 54.5 µM (active).
Same read-out and setting: as for `CC1(C)CCC(Cc2ccc(Cl)cc2)C1(O)Cn1cncn1` (stereo not given), the figure is 68.6 µM (active).
As to `CC1(C)[C@H](C=C(Cl)Cl)[C@@H]1C(=O)O[C@@H](C#N)c1cccc(Oc2ccccc2)c1`, the “activity change, negative = cytotoxicity” value is -3.29% (inactive).
Still for that read-out and setting: as for `Nc1nc(=S)[nH][nH]1`, the figure is 7.89% (inactive).
Consider `CO/N=C(/C(=O)OC)c1ccccc1COc1ccccc1C`, for which the Potency is 2.73 µM (active).
In the case of `COC(=O)C(Cl)C(=O)OC`, the “activity change, negative = cytotoxicity” value was -1.07% [at 42.5 µM] (inactive).
The same measure, in the same setting: the same measure for `CC(=O)NC1CCSC1=O` (stereo not given): 5.1% [at 42.5 µM] (inactive).
For `C=CC[C@]1(O)CC[C@H]2[C@@H]3CCC4=CC(=O)CCC4=C3C=C[C@@]21C`, the Potency was 7.5 µM (active).
As to `COC(=O)C(Br)CBr` (stereo not given), the “activity change, negative = cytotoxicity” value is -3.18% (inactive).
In the case of `C/C(=C\c1ccccc1)[N+](=O)[O-]`, the Potency was 10.9 µM (active).
Still for that read-out and setting: the same measure for `OC(c1ccc(Cl)cc1)(c1ccc(Cl)cc1)c1cccnc1`: 61.1 µM (active).
Regarding `Brc1ccccc1`, the “activity change, negative = cytotoxicity” value was -3.27% (inactive).

For the origin of these results see PubChem BioAssay (Tox21).
